Assay in all cases: NCI-60 one-dose screen, 48 h (100 = growth as untreated, 0 = no growth, -100 = all killed)
The test system of one assay is T-47D breast. To be noted: 10 µM.
The test system of the next assay is BT-549 breast. To be noted: 10 µM unless noted.
Another assay concerns MDA-MB-435 melanoma. The settings on record: 10 µM unless noted.
A further assay concerns SW-620 colon. To be noted: 10 µM unless noted.
The test system of the next assay is MCF7 breast. To be noted: 10 µM unless noted.
For another assay, the system named is HCT-116 colon. To be noted: 10 µM unless noted.
The next assay relates to HCC-2998 colon. The settings on record: 10 µM unless noted.
The test system of the next assay is KM12 colon. To be noted: 10 µM unless noted.

Each structure is given as a SMILES string. This is part of a sample that, as a whole, favours compounds with a hit. Of some 83,000 tested, about 20% had one in any assay.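 Values shown are percent growth following 48 h exposure of cells in 96-well plates to a single concentration of compound; below 10 was considered active.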 A number with no mark means an inactive call. Calls of active or inactive are those of the source.

For the compound `FC(F)(F)c1cc(CNc2nc(Cl)ncc2Br)cc(C(F)(F)F)c1`, the growth with T-47D breast is 82.1%; in the assay on BT-549 breast it was 90%; with MDA-MB-435 melanoma it was 45.9%; with SW-620 colon it was 103%; in the assay on MCF7 breast, 93.3%; with HCT-116 colon it was 96.1%. In addition, the growth was 97.8% in the assay on HCC-2998 colon and 71.2% with KM12 colon.
Turning to `Cn1cc(C(=O)NCCC(=N)N)cc1NC(=O)CN=C(N)N`, the growth is 110% with T-47D breast; 99.9% in the assay with BT-549 breast; 111% with MDA-MB-435 melanoma; 106% with SW-620 colon; 111% in the assay with MCF7 breast; 92.6% in the assay with HCT-116 colon. The growth with HCC-2998 colon is 88.6%; in the assay on KM12 colon it was 104%.
In the case of `COC1(OC)C2(Cl)C=C(c3ccccc3)C1(Cl)C(Cl)=C2Cl` (stereo not given), the growth in the assay on T-47D breast was 95.6%; with BT-549 breast it was 88.2%; in the assay on MDA-MB-435 melanoma, 95.7%; in the assay with SW-620 colon it was 115%; with MCF7 breast, 99.2%; in the assay with HCT-116 colon, 79.3%. The growth in the assay with HCC-2998 colon is 99.8%; in the assay on KM12 colon it was 109%.
Consider `CC(C)(C)[Si](C)(C)OC1[C@@H](COC(N)=O)O[C@@H](n2cnc3c(N)ncnc32)[C@H]1O[Si](C)(C)C(C)(C)C` (stereo not given in full), for which the growth is 84.4% in the assay on T-47D breast; 106% with BT-549 breast; 74.6% in the assay on MDA-MB-435 melanoma; 100% in the assay with SW-620 colon; 78.6% in the assay on MCF7 breast; 90.1% in the assay with HCT-116 colon. Besides, the figures for the growth in the assay on HCC-2998 colon and in the assay on KM12 colon were 107% and 76%, respectively.
`Cc1cccc2c(=O)c3c(sc12)c(NCCNCCO)nc1ccccc13`: the growth with T-47D breast was 44.8%; in the assay with BT-549 breast, 78.4%; with MDA-MB-435 melanoma, 7.39% (active); with SW-620 colon it was -67% (active); in the assay with MCF7 breast it was -69% (active); with HCT-116 colon, -70.6% (active). Further, the growth was -24.9% (active) with HCC-2998 colon and 5.93% (active) with KM12 colon.
For `Cc1cc(=O)c2c(C)ccc(C)c2[nH]1`, the growth in the assay with T-47D breast was 96.1%; in the assay on BT-549 breast it was 123%; with MDA-MB-435 melanoma it was 104%; in the assay on SW-620 colon, 104%; with MCF7 breast, 93.5%; with HCT-116 colon, 96.3%. The growth was 91.2% in the assay with HCC-2998 colon and 130% in the assay with KM12 colon.
As to `COc1ccc(-c2nc3sccn3c2/C=C/C(=O)c2cc(OC)c(OC)c(OC)c2)cc1OC`, the growth in the assay with T-47D breast is 4.81% (active); with BT-549 breast it was 0.662% (active); in the assay on MDA-MB-435 melanoma it was -30.5% (active); with SW-620 colon, 10.2%; in the assay on MCF7 breast it was 4.93% (active); in the assay with HCT-116 colon, 7.36% (active). Moreover, the growth was 40.3% in the assay on HCC-2998 colon and -15.2% (active) in the assay on KM12 colon.
For the compound `COc1ccc(OC)c2ncccc12`, the growth in the assay on T-47D breast is 100%; in the assay on BT-549 breast, 97.4%; in the assay with MDA-MB-435 melanoma, 105%; with SW-620 colon, 99%; in the assay on MCF7 breast it was 84.8%; with HCT-116 colon it was 100%. Besides, the growth in the assay with HCC-2998 colon is 103%; with KM12 colon, 99.6%.
With `CCN1C(=O)C2(Nc3ccccc3S2)c2cc(C)ccc21` (stereo not given), the growth is 93.5% with T-47D breast; 110% with BT-549 breast; 102% in the assay with MDA-MB-435 melanoma; 96.5% with SW-620 colon; 101% with MCF7 breast; 96.7% in the assay with HCT-116 colon. Also, the growth in the assay with HCC-2998 colon was 105%; with KM12 colon, 107%.
Consider `O=C1C=CC(=O)N1CCCCCCCCCCN1C(=O)C=CC1=O`, for which the growth was 77.9% in the assay on T-47D breast; 101% in the assay with BT-549 breast; 68.6% in the assay on MDA-MB-435 melanoma; 4.62% (active) with SW-620 colon; 82.7% in the assay on MCF7 breast; 32.9% with HCT-116 colon. The values for the growth in the assay with HCC-2998 colon and with KM12 colon were 90.7% and 86.2%, respectively.
In the case of `O=[N+]([O-])c1cc2c(cc1Br)C1C(C3C2C(Cl)(Cl)C(Cl)=C(Cl)C3(Cl)Cl)C(Cl)(Cl)C(Cl)=C(Cl)C1(Cl)Cl` (stereo not given), the growth with T-47D breast was 90.8%; in the assay with BT-549 breast, 93.1%; in the assay with MDA-MB-435 melanoma it was 103%; in the assay with SW-620 colon it was 115%; in the assay with MCF7 breast it was 91.5%; with HCT-116 colon, 89.7%. Also, the figures for the growth in the assay on HCC-2998 colon and in the assay with KM12 colon were 93.4% and 106%, respectively.
Take `Cc1ccc2c(c1)c(Sc1ccc(C(=O)NO)cc1)c1n2CN(C)CC1`: the growth in the assay on T-47D breast is 23.4%; in the assay with BT-549 breast, 54.3%; in the assay with MDA-MB-435 melanoma it was 18.9%; in the assay with SW-620 colon, 7.66% (active); with MCF7 breast it was 16.6%; in the assay with HCT-116 colon, -11.2% (active). The growth was 14.9% in the assay with HCC-2998 colon and 27.7% in the assay with KM12 colon.
Take `CCOC(=O)c1sc(NC(=O)CN2CCC(Cc3ccccc3)CC2)nc1C`: the growth in the assay with T-47D breast is 101%; in the assay with BT-549 breast, 104%; in the assay on MDA-MB-435 melanoma it was 105%; in the assay with SW-620 colon it was 95.8%; in the assay with MCF7 breast it was 94.4%; in the assay with HCT-116 colon it was 81.5%. In addition, the growth in the assay on HCC-2998 colon is 102%; in the assay with KM12 colon, 106%.
In the case of `CCCN1CCN(c2ccc3nc(-c4ccc5nc(-c6ccc(C(F)(F)F)cc6)[nH]c5c4)[nH]c3c2)CC1`, the growth was 48% in the assay on T-47D breast; 73.5% with BT-549 breast; -89% (active) in the assay with MDA-MB-435 melanoma; -82.6% (active) with SW-620 colon; -77% (active) in the assay on MCF7 breast; -83.3% (active) in the assay with HCT-116 colon. In addition, the figures for the growth with HCC-2998 colon and in the assay with KM12 colon were -89.8% (active) and -86.4% (active), respectively.
As to `COc1ccc(-n2ncc3c2ccc2cc(S(=O)(=O)c4ccccc4)c(=O)n(C)c23)cc1`, the growth with T-47D breast is 90.6%; in the assay with BT-549 breast, 67.8%; with MDA-MB-435 melanoma, 90.3%; in the assay with SW-620 colon, 97.5%; with MCF7 breast, 91%; in the assay with HCT-116 colon, 78.3%. The growth with HCC-2998 colon is 102%; with KM12 colon, 88.8%.
